# Assay results from PubChem BioAssay (NCI).
# The panel holds about 83,000 compounds, 20% with a hit somewhere; the sample as a whole holds those more often.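 Results are percent growth after 48 hours of single-concentration exposure. 100 means growth as in untreated cells, lower positive values show inhibition; negative values down to -100 show cell death.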 Unmarked numbers belong to inactive results. Calls of active or inactive are those of the source. The calls were made as follows: active = growth percent below 10; inactive = the rest.
# Legend:
# Experiment in all cases: NCI-60 one-dose screen, 48 h (100 = growth as untreated, 0 = no growth, -100 = all killed)
# Settings in all cases: 10 µM unless noted
# [1] = system: SR leukemia
# [2] = system: RPMI-8226 leukemia
# [3] = system: OVCAR-8 ovarian
# [4] = system: OVCAR-5 ovarian
# [5] = system: OVCAR-4 ovarian
# [6] = system: SK-OV-3 ovarian
# [7] = system: IGROV1 ovarian
# [8] = system: OVCAR-3 ovarian
# [9] = system: HS 578T breast
# [10] = system: NCI/ADR-RES ovarian
# [11] = system: T-47D breast
# [12] = system: BT-549 breast
# [13] = system: MDA-MB-435 melanoma
# [14] = system: SW-620 colon
# [15] = system: MCF7 breast
# [16] = system: HCT-116 colon
# [17] = system: HCC-2998 colon
# [18] = system: KM12 colon
Structure (SMILES),growth [1],growth [2],growth [3],growth [4],growth [5],growth [6],growth [7],growth [8],growth [9],growth [10],growth [11],growth [12],growth [13],growth [14],growth [15],growth [16],growth [17],growth [18]
O=C(/C=C/CN1CCCCC1)Nc1cc2c(Nc3ccc(F)c(Cl)c3F)ncnc2cc1OCCOC(F)F,11.5%,12.7%,19.5%,34.8%,12.9%,-6.19% (active),-9.94% (active),0.43% (active),-7.08% (active),9.16% (active),-1.83% (active),18.3%,8.14% (active),10.3%,17.6%,6.6% (active),40.6%,36.5%
COc1cccc(/C=C2\SC(N3CCN(c4ccccn4)CC3)=NC2=O)c1,89.7%,85.8%,100%,113%,110%,111%,103%,100%,95.8%,103%,95%,112%,108%,97.9%,94.8%,103%,99.4%,97.4%
Cc1cnc(NC(=O)C(Cc2ccccc2)NC(=O)c2ccccc2)s1 (centres undefined),41%,-15.7% (active),92.6%,106%,59.4%,108%,-19.6% (active),83.8%,85.8%,65.6%,87.3%,88.4%,13.2%,80.3%,46.2%,49.7%,73.3%,60.2%
O=S(=O)(NCCNc1nccc(-c2c(-c3ccccc3)nc3sccn23)n1)c1ccc(O)cc1,18.2%,52.8%,40.8%,87.1%,56.5%,65.3%,22%,38.9%,64.6%,85.5%,41.2%,48.9%,10.5%,30%,18.5%,21.5%,64.9%,21.6%
CC(C)N(Cc1ccc(CN(C(=O)CCl)C(C)C)cc1)C(=O)CCl,8.59% (active),1.57% (active),-12.9% (active),4.12% (active),26.4%,49.7%,-49.3% (active),-76.1% (active),59.3%,4.6% (active),-14.8% (active),18.6%,27.2%,2.78% (active),23.8%,-67.4% (active),93.8%,41.1%
COc1cc(Br)c(OC)cc1Br,111%,96.2%,105%,93%,102%,101%,79.5%,96.8%,94.1%,95.3%,82%,97.7%,105%,94.7%,63.1%,91.5%,99.6%,76.3%
O=C(CNC1CCCCC1)Nc1ccc(-c2nc3ccccc3s2)cc1,9.67% (active),77.6%,99.3%,94.7%,84.4%,90.8%,100%,94%,84.3%,89%,69.1%,87.6%,90.4%,100%,28%,77%,87.3%,83.9%
O=S(=O)(NCCCNc1cc(-c2cn(-c3ccccc3)nc2-c2cccc(O)c2)ccn1)c1ccc(Br)cc1,-12.4% (active),3.52% (active),19.1%,23.4%,37.4%,20.7%,22.4%,22%,-3.87% (active),16.2%,12.5%,7.68% (active),9.98% (active),10.7%,7.31% (active),9.44% (active),-62.4% (active),7.88% (active)
